From PubChem BioAssay AID1347426 (Functional Genomics Laboratory (NCATS/FGL), 2020)
Hit rate of the full screen: of about 31,000 sequences, about 1,400 (4.5%) were called active. The entries come from a sample that favours actives as a whole. Values without a mark were called inactive.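 Rule for the calls: active = median seed-adjusted z-score above 1 or below -1; inactive = the rest.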

Experiment: Novel Modifiers of Survival Motor Neuron (SMN) Protein: Gene Identification via Genome-wide siRNA Screen;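 note: luminescence tracks full-length SMN protein made from the SMN2 reporter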
Conditions: HEK293T SMN2-luciferase reporter, siRNA knockdown, 72 h; actives lie on both sides
Text: Spinal muscular atrophy (SMA) is the most common neuromuscular autosomal recessive disorder and one of the leading genetic causes of infant death. SMA results from mutations inducing loss of function or deletion in the survival of motor neuron-1 gene (SMN1), leading to deficiency of the survival motor neuron (SMN) protein. Although a second nearly identical gene, SMN2, is retained in humans, its expression primarily produces an aberrantly spliced isoform that is largely unstable and quickly degraded. We performed a genome-wide RNAi screen using a cell-based reporter assay to identify genes and pathways that modulate SMN protein stability. The screen identified over 200 genes that led to the greatest increase or decrease in luciferase expression.
Using HEK293T cells stably expressing a luciferase reporter that combines the promoter and splicing based cassettes in tandem with the major portion of the native SMN2 cDNA with luciferase, we performed a genome-wide RNAi screen to identify modulators of SMN protein levels. Luciferase is expressed when full-length SMN protein is generated with luminescence signal proportional to SMN protein levels. Our luciferase-based reporter assay was used to screen Ambion Silencer Select Human Druggable Genome siRNA library (10418 genes, 3 unique siRNAs per gene) using lipid-based reverse transfection.
Briefly, 1 pmol of each siRNA was spotted to a well of a 384-well plate (Corning, Corning, NY) and 20 microL of serum-free DMEM containing […] of Lipofectamine RNAiMax (Life Technologies, Carlsbad, CA) was then added to each well. Transfected cells were maintained at 37 degrees C in 5% CO2 for 72 hours, 20 microL of ONE-Glo Reagent (Promega) was added to wells for luciferase quantification. Raw luminescence reads were normalized to Ambion(R) Silencer(R) Negative Control #2 siRNA, then log10 transformed. A robust statistical measure of median absolute deviation (MAD) to standardize siRNA activities from each screen. Common Seed Analysis was used to help prioritize clean hits as opposed to those appearing to arise from seed based off-target effects. Candidate modulators were defined as the genes having a MAD score greater than 1.0 or less than -1.0.
In the case of GGUCAACGAUGACAACCGATT against ITGB4, the median seed-adjusted z-score is reported as -0.226.
With GCAACUCCUUCCUCGCUAATT against RBM17 the median seed-adjusted z-score was 0.
GGAUCAGUAAUAUACCACATT against MTFMT gave a median seed-adjusted z-score of -0.0119.
AGUUCUCGGAGGUGCUUAATT against CKB gave a median seed-adjusted z-score of -0.236.
In the case of GGCCGUGUACUGUAUCAUUTT against NUP93, the median seed-adjusted z-score is reported as 1.01 (active).
For GAGCGAGACAUAAAAUAUUTT against ZNF257, the median seed-adjusted z-score was 0.306.
Sequence GUAUCAUGGAUGGAAAAGATT against ASRGL1 has a median seed-adjusted z-score of 0.
For CAUCAAGCCUCAUCUAAUATT against CHD1, the median seed-adjusted z-score was -1.03 (active).
Sequence CCACACCAUUAUGACCAUUTT against FUT1 has a median seed-adjusted z-score of 0.000845.
Work on CAAGAGUUAUGGUCUGGGATT against GCM1 yielded a median seed-adjusted z-score of 0.0197.
In the case of GGAAGAAUUCAAUACGGCATT against FOXJ2, the median seed-adjusted z-score is reported as -0.627.
In the case of CAGUGCACAGUGAAACCAATT against ADAM11, the median seed-adjusted z-score is reported as 0.102.
In the case of GGACUCCCAUCAGUUCCUATT against MFSD4, the median seed-adjusted z-score is reported as -1.89 (active).
GCAGAGUCACUUUGACAAUTT against CHRNG showed a median seed-adjusted z-score of 0.221.
Sequence GAACGGGUAUGUGGAGAUATT against INHBA has a median seed-adjusted z-score of 0.361.
For GAUCCAUAGUACACGAAUATT against ADAM7, the median seed-adjusted z-score was -0.0638.
In the case of GACUAAAUCAGUUACCGAATT against MED17, the median seed-adjusted z-score is reported as -2.06 (active).
In the case of GCAAAACGGAGGAUUGAGATT against EIF5B, the median seed-adjusted z-score is reported as 1.68 (active).
For CGGUAUAAUCGGAAUCGGATT against MKI67IP, the median seed-adjusted z-score was 0.426.
For GCACAGAGGAACGAACUAATT against PSMC5, the median seed-adjusted z-score was -1.06 (active).
For GCCCAGAGACUAUUCAGUATT against SF3A3, the median seed-adjusted z-score was -2.1 (active).
GGUACUCCAGAGUAUAACATT against CMYA5 showed a median seed-adjusted z-score of -0.858.
With UCAUCGGCGUGAUCGUGUATT against CACNG8 the median seed-adjusted z-score was 0.214.
With GCUUCAUGACAUCCGCAAATT against CTSL3 the median seed-adjusted z-score was 1.07 (active).
In the case of UCAUCUUCAUCGACCGGAATT against AGPAT1, the median seed-adjusted z-score is reported as -1.38 (active).
Work on CCAUUAUUGACUCACCCUATT against CSTF2T yielded a median seed-adjusted z-score of 0.387.
GAACUAGGAGAUACAAUAUTT against ELOVL6 showed a median seed-adjusted z-score of 0.742.
CCGUCACAGUAGAGACUAUTT against LRRC4C gave a median seed-adjusted z-score of -0.122.
With GCUGGGUAGUUUGACUGAATT against TRIM61 the median seed-adjusted z-score was 0.0116.
GGCAUUCGCUUGAACAGCATT against DRG1 showed a median seed-adjusted z-score of 0.336.
Work on GCACCCACGUCAUCCCUAATT against GRIN1 yielded a median seed-adjusted z-score of -0.137.
GCCCAACAAGUGUACGUUUTT against GLIS3 showed a median seed-adjusted z-score of -0.00906.
For CAUCGUCUCUGCUGACAAATT against TUBAL3, the median seed-adjusted z-score was 1.05 (active).
GGAUCCUUACUUCUUGUCATT against COQ2 gave a median seed-adjusted z-score of -0.0121.
Sequence AGAAUGUGCGGCUUAUUGATT against CCDC88B has a median seed-adjusted z-score of -0.153.
Work on CCAUCAAAAUCGCAGACUUTT against DDR1 yielded a median seed-adjusted z-score of -0.166.
Sequence CCAUUGAUGCAACAGGUAATT against USO1 has a median seed-adjusted z-score of 0.21.
Work on GGACAACGAUAACCGAUCATT against CA1 yielded a median seed-adjusted z-score of 0.262.
Sequence GGAGCACAGAGGCUCAGAATT against TNFRSF13B has a median seed-adjusted z-score of 0.152.
For CAACUUCCACUGUUUCCGATT against RRAGC, the median seed-adjusted z-score was -0.557.
In the case of CAACUUCUCCGUAGCAGAATT against AKT2, the median seed-adjusted z-score is reported as 0.
For CAUCAGAUCUUGAUCAGUUTT against NKTR, the median seed-adjusted z-score was -1.1 (active).
With GCACUUUACUAGGUCUAGATT against NANOS1 the median seed-adjusted z-score was 0.369.
In the case of GGCGAAGUGUCCGACAGAATT against ZNF747, the median seed-adjusted z-score is reported as 0.379.
In the case of CCCUCACUAUCACGGUUAATT against ATP6V1B2, the median seed-adjusted z-score is reported as 0.24.
For CAAAAUCCUUUGUGAGUAATT against GPR174, the median seed-adjusted z-score was -0.324.
Work on GAAACAAACUUAUAGUGAUTT against WBP5 yielded a median seed-adjusted z-score of 0.452.
In the case of GUCAGAUACAUGAACCAGATT against JMJD1A, the median seed-adjusted z-score is reported as 0.466.
With CACUUGCACAGAUACCCUUTT against COLEC12 the median seed-adjusted z-score was -1.04 (active).
In the case of CGCUAUCCCAAUCGCUUUATT against CYB5R1, the median seed-adjusted z-score is reported as 0.
In the case of GCAUAUGAUUUUAUGGUAATT against FBXW7, the median seed-adjusted z-score is reported as 0.
GGAUCUGCAUAGUGACCAATT against PSMB1 gave a median seed-adjusted z-score of -0.35.
With GAAUCACUCUUUGACAACATT against SLC2A13 the median seed-adjusted z-score was -0.0451.
Sequence CACAGGUAAUCAUACCCUATT against NDUFA9 has a median seed-adjusted z-score of -0.325.
Work on AAUGCAUUGUGAACCCAUUTT against GNGT2 yielded a median seed-adjusted z-score of -0.289.
For GCCUUGAACCUAGGACCAATT against PRAF2, the median seed-adjusted z-score was -0.326.
CCAAAAGAAUAUCCGCUAATT against NLK showed a median seed-adjusted z-score of 0.256.
CCGCUAAUGUUCAAGGACATT against UNC5B showed a median seed-adjusted z-score of -0.0207.
AGAACAUCCUGAUAGACCUTT against PIM2 gave a median seed-adjusted z-score of 0.00597.
Sequence GACCAAAAGUGGAACUCCATT against PTPN23 has a median seed-adjusted z-score of -0.0473.
Sequence CUACCGCAUCAGUAACAGATT against DDX21 has a median seed-adjusted z-score of -0.251.
In the case of AGACAGCUGCGAAUCUGGATT against MEFV, the median seed-adjusted z-score is reported as 0.
For CAAGGUCAUUAAUAAGGAUTT against CST5, the median seed-adjusted z-score was 0.466.
For AAUUCGAUAUGUUCAGCAATT against GPX4, the median seed-adjusted z-score was -1.18 (active).
Work on ACAGGAUUCCAGAAAUGGATT against REG1A yielded a median seed-adjusted z-score of 0.596.
CCUUAGAUCUCGCGAAGAATT against DCT showed a median seed-adjusted z-score of -0.184.
For CUAUAGGUUUUAUAGCAUUTT against LIPA, the median seed-adjusted z-score was 0.535.
With GCAGCUUAGGAACAGCAGATT against THOC4 the median seed-adjusted z-score was -1.54 (active).
Work on CCCAAGACGUUCACCGUGATT against NF2 yielded a median seed-adjusted z-score of -0.543.
For GGGAGAUCUUCGACUCAUATT against ADRBK1, the median seed-adjusted z-score was 0.
CAGAUAUUAUGAAGAAUUUTT against GALNS gave a median seed-adjusted z-score of 0.0287.
Work on CAAAGAUUCUGACUGAUGATT against GPATCH4 yielded a median seed-adjusted z-score of -0.519.
AGAUUUAUCUUGAAGCUGATT against ARL4D gave a median seed-adjusted z-score of -0.523.
GAAUAUAACCUGCCGCUUUTT against CD44 gave a median seed-adjusted z-score of 0.
In the case of CAAAUCUGCUCAUCGAAAATT against MID1, the median seed-adjusted z-score is reported as -0.294.
CCCAAGAACUGCUACGUCATT against SMPD2 gave a median seed-adjusted z-score of -0.406.
Sequence CCAUAACAUUCACAAGUGUTT against TRPS1 has a median seed-adjusted z-score of -0.125.
With AGCUACAAUUUGAAAGAGATT against RNF144A the median seed-adjusted z-score was -0.185.
Sequence UCACGCUCCUGGACCAUUUTT against SLC6A3 has a median seed-adjusted z-score of 0.457.
CCACGUGUCUAACACCAAUTT against KRT79 showed a median seed-adjusted z-score of 0.338.
Sequence AAACCAUCAUGCUGAGGUGTT against FCGR2A has a median seed-adjusted z-score of -0.19.
For GGGAAGGCAAUAAAACUUATT against TAAR9, the median seed-adjusted z-score was -1.07 (active).
With CGCCUGGUCUAUGAACUUUTT against SCARF1 the median seed-adjusted z-score was -0.324.
For GGACAUCUAUGUUAUAUGUTT against TRIM65, the median seed-adjusted z-score was -0.599.
Sequence GGACUCAGCAGGAUACAAUTT against FOXJ2 has a median seed-adjusted z-score of -0.627.
AGACCAUUGAGACCCGGAATT against PRPH showed a median seed-adjusted z-score of 0.
With GGAGUGCCCACAGUCAGAATT against SMUG1 the median seed-adjusted z-score was -1.38 (active).
In the case of GCAGAGUCAUGACCAGGGATT against CHST6, the median seed-adjusted z-score is reported as 0.372.
For CCUGGACCCUGAACUCACATT against LILRA4, the median seed-adjusted z-score was 0.109.
With CAACUACAACUGUGAGAUUTT against SF3A3 the median seed-adjusted z-score was -2.1 (active).
Sequence CUACGGCUACGUCUACAUCTT against GPR25 has a median seed-adjusted z-score of 0.377.
Work on GGAUUAUGAAGAAUGGAAATT against ORC6L yielded a median seed-adjusted z-score of 0.
With GCGGAGAUCAGAUUAGUCATT against NCL the median seed-adjusted z-score was 1.33 (active).
Work on GGCCGUCAGUAAUACAUCUTT against ZBTB33 yielded a median seed-adjusted z-score of 0.164.
Sequence GGACCGUGUUCUUUACGUATT against NDUFAB1 has a median seed-adjusted z-score of -0.282.
GACCAUGGAUAAUAAGAAATT against CLCN6 gave a median seed-adjusted z-score of -0.136.
With GGAUGUAAGCCUGACCAUATT against ZNF784 the median seed-adjusted z-score was 0.291.
CACCGUUCAUCUGCACAGATT against KATNA1 gave a median seed-adjusted z-score of -0.471.
GGAUGGAAGAUAGCUUGAATT against CPEB4 showed a median seed-adjusted z-score of -0.53.
For GAUCGGCACUUACACCUGUTT against OPHN1, the median seed-adjusted z-score was 0.692.
In the case of GCCUUAAAGACUUACCGAATT against USPL1, the median seed-adjusted z-score is reported as -1.87 (active).
UAAACUCGUUAGUCAAUUATT against SLC7A9 gave a median seed-adjusted z-score of 0.194.
For GGGCUACCAUCUCCUUUCATT against SLC23A3, the median seed-adjusted z-score was -0.254.
For GUCCCGCUAUGACUACUUUTT against GRM2, the median seed-adjusted z-score was -0.664.
Work on GAAUUGCUCCACCAGAUAATT against NAALAD2 yielded a median seed-adjusted z-score of -0.00068.
In the case of GGGCGAGUAUUAUGACUAUTT against MYO15A, the median seed-adjusted z-score is reported as 0.0508.
GCAAUAGGAUGGAUGAUCATT against GPSM2 gave a median seed-adjusted z-score of -0.755.
For CCUUUACUACGUGUGCACATT against POLR2I, the median seed-adjusted z-score was -3.27 (active).
